High-throughput results (PubChem BioAssay)
In the library only some 4.8% were active in any assay of this set; here they are far more common.
ATXN2 expr inh – reduces ATXN2 reporter expression in HEK-293 cells. hit rate 0.72% among 360,000. Potency, µM (highest dose often 57 µM), usual class: inhibitors. HEK-293 ATXN2-luciferase reporter, luminescence, 24 h; note: nearly all actives have a fitted effect of over 55% in size
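qHTS (up to 57 uM final) was run with 24 h compound exposure of reporter cells at 37 °C. Each well was multiplexed: SteadyGlo luminescence measured ATXN2-luciferase expression after a fluorogenic Gly-Phe-AFC viability readout (25 uM final).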
IL1B secr inh – inflammasome signaling inhibition, IL-1 beta readout; THP-1 LPS/ATP IL-1B secretion, AlphaLISA, 16 h; stronger effect = lower value; activity change, % at 57.5 µM; hit rate 4.7% among 360,000; AID 743279; in the data active = activity change below about -50%; inconclusive = mostly about -30% to -49%
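THP-1 cells pretreated 1 hr with compounds (up to 57.5 uM final), then stimulated with LPS (250 ng/mL final) plus ATP (1.25 mM final); secreted IL-1B measured by AlphaLISA after 16 hr, decreased signal indicating inhibition.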
USP2a block – blocks human ubiquitin-specific protease USP2a | O75604 | USP2 core, Ub-CHOP2 coupled fluorogenic reporter, 485/531 | hit rate 0.01% among 330,000 | Potency, µM (doses to about 38.3 µM), usual class: inhibitors
Target sequence (O75604 whole entry, looked up): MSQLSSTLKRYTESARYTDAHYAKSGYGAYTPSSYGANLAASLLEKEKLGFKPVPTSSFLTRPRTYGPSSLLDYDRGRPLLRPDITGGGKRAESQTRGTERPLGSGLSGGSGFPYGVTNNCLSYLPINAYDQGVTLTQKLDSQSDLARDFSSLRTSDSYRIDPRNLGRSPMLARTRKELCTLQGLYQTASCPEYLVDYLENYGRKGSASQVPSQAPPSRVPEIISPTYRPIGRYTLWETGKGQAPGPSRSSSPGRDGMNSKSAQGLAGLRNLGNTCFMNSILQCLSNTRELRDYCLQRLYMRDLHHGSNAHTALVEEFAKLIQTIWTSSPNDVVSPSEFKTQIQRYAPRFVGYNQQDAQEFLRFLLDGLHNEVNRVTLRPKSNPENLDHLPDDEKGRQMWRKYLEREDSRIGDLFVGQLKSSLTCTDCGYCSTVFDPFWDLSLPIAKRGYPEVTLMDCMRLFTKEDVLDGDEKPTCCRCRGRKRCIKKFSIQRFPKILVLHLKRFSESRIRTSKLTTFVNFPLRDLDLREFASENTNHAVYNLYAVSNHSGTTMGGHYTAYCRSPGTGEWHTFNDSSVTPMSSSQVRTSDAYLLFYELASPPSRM
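Cell-free coupled assay: 10nM USP2 core preincubated 30min RT with compound in Tris-HCl pH 8.0/CaCl2/CHAPS buffer, then 25nM Ub-CHOP2 and 25nM reporter substrate; fluorescence (Ex 485/Em 531) read after 60min RT, normalized to NEM inhibition, concentration-response curves fitted.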
USP1 inh – inhibitors of human USP1/UAF1 deubiquitinase; O94782; recombinant USP1/UAF1, Ub-Rhodamine cleavage fluorescence; Potency, µM (top dose mostly 57.1 µM), actives largely listed as inhibitors; hit rate 0.23% among 390,000; AID 743255; note: nearly all actives have a fitted effect of over 60% in size
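USP1/UAF1 complex at 1 nM was preincubated with compound for 15 min at room temperature, then Ub-Rho substrate (150nM final) was added. Fluorescence (480/540 nm) was read kinetically, 6 reads every 60 seconds.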
S2 tox – cell viability loss in ATXN counter-screen; S2 cells (HEK-293 line with an ATXN2-luciferase reporter) viability, CellTiter-Fluor protease fluorescence, 24 h; Potency, µM (top dose mostly 56.7 µM), most hits filed as cytotoxic; hit rate 0.49% among 400,000; AID 651635; note: nearly all actives have a fitted effect of over 40% in size
Hits are given with their value; 0 = inactive; ? = inconclusive; - = no result given; ! = not active in a repeat; [ ] = another dose, or the depositor's remark. Unless noted, calls come from the whole dose curve; as a rule, active = well fitted curve in the direction sought with a large enough effect; inconclusive = small, poorly fitted or top-dose-only effect, or another doubt; inactive = no such curve, though single readings can be large; an effect the other way counts as inactive or inconclusive.

SMILES	ATXN2 expr inh	IL1B secr inh	USP2a block	USP1 inh	S2 tox
CCC(C)Sc1c(C(C)C)cnc2c1c(=O)n(C)c(=O)n2C (stereo not drawn)	-	-	-	0	-
Cc1ccc(S(=O)(=O)N2C[C@H]3n4c(=O)ccc(=O)n4C[C@H](OC(=O)NCC4CCCCC4)[C@@]3(O)C2)cc1	16µM	-109	-	0	22µM
O=C(O)c1cc(N2C(=O)C=CC2=O)cc(N2C(=O)C=CC2=O)c1	0	0	-	0	0
Cc1nnc(SCC(=O)c2c(N)n(C3CC3)c(=O)[nH]c2=O)n1-c1ccccc1	0	0	0	0	0
Cc1ccc2nc(NCCN)c3ncc(C)n3c2c1	1.9µM	-	-	-	-
CC(C)CN(C(=O)COC(=O)CSc1ccc(Br)cc1)C1CCS(=O)(=O)C1 (stereo not drawn)	0	0	0	0	0
COc1ccc(CN(C)CC2CCCN(CCc3ccccc3C)C2)cc1O (stereo not drawn)	0	-52.4	0	0	0
CC(=O)c1cccc(NC(=O)CCn2nc(C)c(S(=O)(=O)N(C)C)c2C)c1	-	-	-	0	-
Cc1ccc(OCC(O)CNCc2ccc(F)cc2)cc1 (stereo not drawn)	0	-78	0	0	0
Cc1ccccc1Nc1nc(N)nc(CCl)n1	0	-94	0	0	?
O=C(NC1CCN(Cc2ccccc2)CC1)c1ccccc1OCc1ccccc1Cl	0	-88.1	0	0	0
CCN(CC)C(CNC(=O)CSc1nnnn1-c1c(C)cccc1C)c1ccco1 (stereo not drawn)	0	0	0	0	0
O=C1C2C3C=CC(C4CC34)C2C(=O)N1/N=C/c1ccc([N+](=O)[O-])o1 (stereo not drawn)	?	-98.0	0	0	?
COC(C(=O)C(O)C(C)O)C1Cc2cc3cc(OC4CC(OC5CC(O)C(O)C(C)O5)C(O)C(C)O4)c(C)c(O)c3c(O)c2C(=O)C1OC1CC(OC2CC(OC3CC(O)C(OC)C(C)O3)C(O)C(C)O2)C(O)C(C)O1 (stereo not drawn)	10µM	-89	-	?	?
O=C(Nc1cccc(NC(=O)c2ccccc2Cl)c1)c1ccc([N+](=O)[O-])o1	?	-106	0	0	?
Cc1cc(C)nc(N/N=C/c2cccc(Cl)c2)n1	-	0	0	0	0
CC(C)C(=O)N1CCN(c2ccc(NC(=O)c3ccc4c(c3)OCCO4)cc2Cl)CC1	?	-97	0	0	18µM
COc1ccc(C(=O)c2sc(Nc3ccccc3)nc2N)cc1OC	?	-98	0	0	-
O=C(/C=C/c1ccc(Cl)cc1Cl)Nc1cccc(S(=O)(=O)NC2=NCCC2)c1	-	?	0	0	?
CC(C)C(=O)NCCc1nc2ccccc2n1CCc1ccccc1	0[11.3 µM]	-63	0	0	0
CCOc1ccccc1Nc1nc(-c2cccc(Cl)c2)c2c(n1)-c1ccccc1OC2	0	-	-	0	0
CCCCCc1c(-c2ccccc2)ncn1CCc1ccccc1OC	0	0	-	-	?
CCCN(C(=O)CSCC(=O)Nc1cccc(C)c1)c1c(N)n(Cc2ccccc2)c(=O)[nH]c1=O	0	0	0	0	0
CC(=NNC(=S)N1CC2CCC(CC2)C1)c1cnccn1	?	-107	-	0	?
CCOC(=O)Cc1[nH]nc2c1C(C1C=CCCC1)C(C#N)=C(N)O2 (stereo not drawn)	0	-89.9	0	0	0
SMILES	ATXN2 expr inh	IL1B secr inh	USP2a block	USP1 inh	S2 tox
Cc1cc2c(c(-c3ccc(Cl)cc3)c1)OC(CNC(=O)CCC(=O)N(C)C)C2 (stereo not drawn)	-	-	-	-	0
c1cn2c(NC3CCCCC3)c(-c3ccc(SC4CCCCC4)cc3)nc2cn1	0	-63.3	0	0	-
O=c1c2cc(F)ccc2sn1-c1ccccc1Cl	?	-105	-	0	22µM
O=C(O)c1cc(O)c2c(c1)[C@@H]([C@H]1c3cc(C(=O)O)cc(O)c3C(=O)c3c(O[C@@H]4O[C@H](CO)[C@@H](O)[C@H](O)[C@H]4O)cccc31)c1cccc(O[C@@H]3O[C@H](CO)[C@@H](O)[C@H](O)[C@H]3O)c1C2=O	0	0	2µM	?	0
CN(C)CC(CCCCC(CN(C)C)C(=O)c1ccccc1)C(=O)c1ccccc1 (stereo not drawn)	0	-72	0	0	0
Brc1ccc2c(c1)-c1ccccc1C1=NCCN12	-	-104	-	0	?
CCN1C(=O)[C@H]2[C@@H](c3ccc(OC)cc3)N[C@]3(CCCN(CC4CCCCC4)C3=O)[C@H]2C1=O	0	0	-	?	0
C/C(=C\c1ccccc1)C(=O)c1c(C)cc(C)[nH]c1=O	-	0	0	0	-
CCC(CO)Nc1ccn2nc(-c3cccs3)cc2n1 (stereo not drawn)	0	-50	-	-	0
